# Screening results as filed in PubChem.
# Rows were chosen to be rich in hits. Some 2.4% of all compounds tested hit in one or more screens of this group.
# PINK1 modulator: A Quantitative High throughput Screen to Identify Chemical Modulators of PINK1 Expression; PINK1 immunofluorescence, high-content cytometry, 24 h; Potency, µM (series often up to 76.6 µM), hits mostly activators; actives 0.2% (n = 410,000); AID 624263, 2012; active = well fitted activation curve with a large enough effect; inconclusive = small, poorly fitted or top-dose-only effect; cell line not stated here; also: nearly all actives have a fitted effect of over 65% in size
#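 Stable cell line treated 24 h with compounds at 5 concentrations (CCCP controls), then fixed and immunostained for PINK1 plus nuclear and cell stains; PINK1 immunofluorescence quantified by laser-scanning microplate cytometry.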
# Nrf2 inh: Nrf2 qHTS screen for inhibitors. A549 ARE-Fluc reporter, luciferase luminescence, 18-24 h. Potency, µM (titrated, usually from 46 µM), hits mostly inhibitors. actives 2.1% (n = 360,000); also: nearly all actives have a fitted effect of over 60% in size
#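 Nrf2 function is reported as luminescence of an ARE-controlled luciferase in A549 cells. Compounds were tested at several concentrations, and a CellTiter-Fluor read on the same wells flagged cytotoxicity.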
# A549 tox-1: Nrf2 qHTS screen for inhibitors: counterscreen for cytotoxicity; Potency, µM (top dose mostly 46 µM), hits mostly inhibitors; AID 504648, 2011; A549 ARE-Fluc cells, CellTiter-Fluor viability, 18-24 h; actives 0.16% (n = 390,000)
#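 A549 ARE-Fluc cells in 5% FBS OPTI-MEM, 5000 cells/well, rested 2 h then exposed to compounds in concentration-response for 18-24 h at 37 °C. Viability by CellTiter-Fluor fluorescence (Ex 405/Em 525) after 30 min; luciferase luminescence (BugLite, 15 min, RT) read afterwards.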
# Epigenetic reg: Quantitative High-Throughput Screen for Regulators of Epigenetic Control; murine LDR cells, GFP reporter derepression, 30 h; Potency, µM (series often up to 53.9 µM), most hits filed as activators; actives 0.2% (n = 280,000); also: nearly all actives have a fitted effect of over 60% in size
#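 GFP-positive cell count by laser-scanning cytometry (objects 20–120 um) after 30 h, 37 C compound exposure of murine LDR cells; reporter is CMV-GFP integrated at a silenced locus, inducible by HDAC or DNMT inhibitors.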
# Nrf2 activator: qHTS of Nrf2 Activators; AREc32 ARE-luciferase reporter (MCF7-derived line), luminescence, 24 h; actives 0.31% (n = 410,000); Potency, µM (titrated, usually from 46.1 µM), actives largely listed as activators; AID 624171, 2012; also: nearly all actives have a fitted effect of over 65% in size
#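 Cells of the AREc32 ARE-luciferase line are plated in OPTI-MEM containing 5% FBS and left overnight at 37 deg C. Compounds are pinned in, incubation continues 24 hr, and firefly luciferase signal is then measured.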
# FLuc enzyme inh: Nrf2 qHTS screen for inhibitors: Purified Fluc Biochemical Counterscreen for Hit Validation. shares compounds with Nrf2 inh. actives 4% (n = 1,400). Potency, µM (highest dose often 57.5 µM), usual class: inhibitors. purified firefly luciferase, luminescence inhibition; also: nearly all actives have a fitted effect of over 65% in size
# Target sequence (P08659 whole entry, looked up): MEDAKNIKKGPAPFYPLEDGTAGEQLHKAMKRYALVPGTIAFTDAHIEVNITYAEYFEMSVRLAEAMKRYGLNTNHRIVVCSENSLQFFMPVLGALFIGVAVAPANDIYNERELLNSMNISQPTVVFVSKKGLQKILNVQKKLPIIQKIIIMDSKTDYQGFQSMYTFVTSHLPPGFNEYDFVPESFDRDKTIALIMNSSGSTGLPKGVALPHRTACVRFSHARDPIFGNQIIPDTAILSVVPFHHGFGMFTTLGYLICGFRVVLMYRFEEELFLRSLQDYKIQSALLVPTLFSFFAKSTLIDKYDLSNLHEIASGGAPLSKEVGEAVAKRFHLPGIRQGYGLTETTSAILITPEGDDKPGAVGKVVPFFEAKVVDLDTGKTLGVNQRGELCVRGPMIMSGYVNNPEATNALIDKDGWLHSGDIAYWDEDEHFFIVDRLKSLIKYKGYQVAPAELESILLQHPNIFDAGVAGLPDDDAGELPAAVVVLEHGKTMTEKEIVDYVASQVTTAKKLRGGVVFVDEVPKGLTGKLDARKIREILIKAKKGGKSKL
# A549 tox-2: Nrf2 qHTS screen for inhibitors: A549 ARE-Fluc Cytotoxicity Counterscreen for Hit Validation; shares compounds with Nrf2 inh; A549 ARE-Fluc cells, cytotoxicity counterscreen; Potency, µM (titrated, usually from 46.1 µM), actives largely listed as inhibitors; actives 2% (n = 1,400); AID 720523, 2013;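 also: cells exposed to compounds for 18 to 24 hours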
# Nrf2 ARE inh: Nrf2 qHTS screen for inhibitors: Nrf2 A549 ARE-Fluc Confirmation Assay for Hit Validation; A549 ARE-firefly luciferase reporter, luminescence; actives 74% (n = 1,400); Potency, µM (series often up to 46.1 µM), usual class: inhibitors; shares compounds with Nrf2 inh; also: nearly all actives have a fitted effect of over 65% in size
# Hits are given with their value; – = inactive; ? = inconclusive; · = no result given; ! = not confirmed by another sample. Unless noted, calls follow the shape of the dose curve; as a rule, active = well fitted curve in the direction sought with a large enough effect; inconclusive = small, poorly fitted or top-dose-only effect, or another doubt; inactive = no such curve, though single readings can be large; an effect the other way counts as inactive or inconclusive.
SMILES,PINK1 modulator,Nrf2 inh,A549 tox-1,Epigenetic reg,Nrf2 activator,FLuc enzyme inh,A549 tox-2,Nrf2 ARE inh
CCOC(=O)c1ncc2[nH]c3ccc(OCc4ccccc4)cc3c2c1COC,·,·,·,–,·,·,·,·
CC(=O)N1CCCc2cc(S(=O)(=O)N3CCCC(C(=O)Nc4cccc(F)c4)C3)ccc21 (stereo not drawn),–,9.2µM,–,–,–,–,–,·
CC(=NNC(=S)N1CC2CCC(CC2)C1)c1nccs1,–,1.5µM,?,·,–,19µM,?,2.9µM
CC(=O)c1cn(Cc2ccccc2C#N)c2ccccc12,–,1µM,?,–,–,–,–,–
C[C@@H]1C[C@@H]([C@H](O)CC2CC(=O)NC(=O)C2)C(=O)[C@@H](C)C1,–,0.58µM,?,?,–,–,–,5.8µM
Nc1c(C(=O)Nc2ccc(Cl)c(C(F)(F)F)c2)sc2nc3c(cc12)N1CCC3CC1,–,6.5µM,–,–,–,–,?,7.3µM
CCCCn1c(=O)c(C(=O)Nc2nc3ccccc3[nH]2)c(O)c2ccccc21,·,·,·,–,·,·,·,·
Cc1ccc(NC(=O)C2CCCN2S(=O)(=O)c2ccc3c(c2)CCCC(=O)N3)cc1Cl (stereo not drawn),–,?,–,–,–,·,·,·
Clc1ccc(C2=CCC[C@H]3CC[C@@H]2N3)cn1,·,·,·,–,·,·,·,·
CCCCCn1c(=O)c(C(=O)Nc2nc3ccccc3[nH]2)c(O)c2ccccc21,–,2.6µM,?,–,–,–,?,6.5µM
CC[C@@H](O)C[C@H]1CCC[C@@]2(C[C@@H]3OC(=O)/C=C/[C@@](C)(O)[C@@H](O)[C@H](C)[C@@H](O)[C@H](OC4CCC(N(C)C)C(C)O4)[C@@H](O)[C@](C)(O)CCCCC/C=C/[C@@H]4CC(C)(C)O[C@@]4(O)C[C@H](O2)[C@H]3C)O1 (stereo partly drawn),–,0.0058µM,?,·,–,–,?,0.0073µM
CC(=O)OC[C@]12CCC(C)=C[C@H]1O[C@@H]1[C@H](O)[C@@H](OC(C)=O)[C@@]2(C)[C@]12CO2,–,0.018µM,?,–,–,–,–,2.6µM
CC12CC[C@H]3[C@@H](CCC4(O)C[C@H](O)CCC34/C=N/NC(=O)c3ccc(O)cc3)C1(O)CCC2C1=CC(=O)OC1 (stereo partly drawn),–,–,–,–,–,·,·,·
C[C@H]1CCC/C=C/C2C[C@H](O)C[C@H]2[C@H](O)/C=C/C(=O)O1 (stereo partly drawn),·,·,·,–,·,·,·,·
COc1ccc(C[C@H]2NC[C@H](O)[C@@H]2OC(C)=O)cc1,·,·,·,–,·,·,·,·
CC1(C)C(O)CC(O)[C@]2(C)C1CC(=O)[C@]1(C)C2CC[C@@]2(C)C(c3ccoc3)OC(=O)C3OC321 (stereo partly drawn),·,·,·,–,·,·,·,·
COC(=O)[C@@]1(Cc2ccccc2)[C@H]2c3cc(C(=O)N(C)C)[nH]c3C[C@H]2CN1C(=O)c1ccccc1,·,·,·,–,·,·,·,·
COc1cc2nc(CN3CC=C(c4ccccc4)CC3)[nH]c(=O)c2cc1OC,?,2.3µM,?,·,–,–,?,·
CC12CC[C@H]3[C@@H](CCC4(O)C[C@H](O)CCC34/C=N/NC(=O)c3ccccc3O)C1(O)CCC2C1=CC(=O)OC1 (stereo partly drawn),–,?,–,–,–,·,·,·
N#Cc1cc2c(nc1SCC(=O)Nc1ccc(Cl)c(C(F)(F)F)c1)C1CCN2CC1,–,7.3µM,–,–,–,–,–,7.3µM
Nc1c(C(=O)Nc2ccc(Cl)cc2)sc2nc3c(cc12)N1CCC3CC1,–,?,–,–,–,·,·,·
O=c1ccc2cc(OC3OC(CO)C(O)C(O)C3O)c(O)cc2o1 (stereo not drawn),·,·,·,–,·,·,·,·
CC12CC[C@H]3[C@@H](CCC4(O)C[C@H](O)CCC34/C=N/NC(=O)c3ccccc3F)C1(O)CCC2C1=CC(=O)OC1 (stereo partly drawn),–,9.2µM,–,–,–,–,?,12µM
CC[C@H]1CN2CCc3cc(OC)c(OC)cc3C2C[C@@H]1C[C@H]1NCCc2cc(OC)c(OC)cc21 (stereo partly drawn),·,0.12µM,?,·,–,–,?,0.52µM
COc1cc2c(cc1OC)C1C(=O)c3ccc4c(c3OC1CO2)CC(C(C)C)O4 (stereo not drawn),?,0.092µM,–,·,–,–,–,0.058µM
SMILES,PINK1 modulator,Nrf2 inh,A549 tox-1,Epigenetic reg,Nrf2 activator,FLuc enzyme inh,A549 tox-2,Nrf2 ARE inh
COc1ccc(NC(=O)N2CCC3(CC2)CCN(C(=O)Oc2ccccc2)CC3)cc1,–,·,·,·,·,·,·,·
CC[C@]12CCCN3CCC4(c5ccccc5NC4C(C(=O)O)C1)C32 (stereo partly drawn),·,·,·,–,·,·,·,·
On1ccccc1=S,?,?,–,·,–,·,·,·
CCCCCCCCCCCCCCCC[n+]1ccccc1,–,8.2µM,?,–,–,–,–,8.2µM
O=C(Oc1ccccc1)N1CCC[C@@]2(CCN(Cc3cc(C(F)(F)F)cc(C(F)(F)F)c3)C2)C1,–,·,·,·,·,·,·,·
CC1CC(Cl)CCC1C(=O)OC(C)(C)C (stereo not drawn),–,·,·,–,·,·,·,·
CC(=O)OC1C(O)C(C)OC(OC2C(OC(=O)C3CCC4C(C3)OC3(CC(OC(=O)/C=C/c5ccccc5)C(C)CO3)C43CO3)OC(C)C(O)C2OC(C)=O)C1O (stereo not drawn),–,0.023µM,?,·,–,–,–,6.5µM
